Screening results from PubChem BioAssay.
The list is not random: actives were taken first. Their share in the collection is about 3.7%.
tim10-1 inh: growth inhibitors of tim10-1 mutant yeast. S. cerevisiae tim10-1 ts strain growth, BacTiter-Glo, 24 h. inhibition, % at 20 µM. 2.2% of 330,000 active;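 active = inhibition of at least 40%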;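 also: mutant grown at 25 °C; 0% = DMSO wells with yeast and 100% = wells holding no yeast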
tim23-1 inh: tim23-1 yeast growth inhibition; S. cerevisiae tim23-1 growth, BacTiter-Glo luminescence, 24 h; inhibition, % at 20 µM; 1.3% of 330,000 active;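 active = growth inhibition of the mutant yeast at or above 50%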;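 also: temperature-sensitive mutant grown at 25 °C; plate controls were DMSO-treated mutant yeast for no effect and medium wells lacking yeast for full effect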
NALP3 yeast inh: NALP3 inhibition in yeast; Yeast reconstituted NLRP3/ASC/caspase-1, beta-gal luminescence, 24 h; inhibition, % at 10 µM; 0.39% of 330,000 active; AID 2825;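 active = inhibition of 50% or more; inactive = inhibition below 50%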;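 also: plate controls were induced DMSO wells for no effect and uninduced yeast grown without galactose for full effect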
PfHsp90 yeast 2: inhibits growth of yeast expressing Plasmodium falciparum Hsp90. AID 504621. inhibition, % at 9.4 µM. S. cerevisiae expressing PfHsp90, BacTiter-Glo ATP, 48 h; yeast lacking PDR1 and PDR3 efflux regulators. 0.32% of 310,000 active;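 active = every replicate shows inhibition above about 80%, whatever the replicate mean, limit read from the data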;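 also: 0% = DMSO neutral controls and 100% = 20 µM radicicol positive controls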
TIM10 inh: TIM10 yeast growth inhibition | S. cerevisiae TIM10 strain growth, BacTiter-Glo luminescence, 24 h | inhibition, % at 10 µM | 1.4% of 330,000 active | AID 463195;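 active = inhibition of 40% or more at the single tested concentration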;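 also: wild-type TIM10 isogenic control strain grown at permissive 25 °C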
tim10 confirm: confirmation of TIM10 yeast growth inhibitors; shares compounds with TIM10 inh; S. cerevisiae tim10 strain growth, BacTiter-Glo luminescence, 24 h; inhibition, % at 10 µM; 63% of 4,600 active;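 active = inhibition of yeast growth at or above a set limit in either of two replicates at 10 µM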;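 also: this counterscreen used the strain with wild-type TIM10; 0% = yeast with DMSO and 100% = medium wells lacking yeast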
An asterisk follows results filed as active; / = no result given.

SMILES	tim10-1 inh	tim23-1 inh	NALP3 yeast inh	PfHsp90 yeast 2	TIM10 inh	tim10 confirm
O=C(CCC1CCCCC1)Nc1ccc(C(=O)c2ccncc2)cc1	35	43	16	-6	43*	39*
COc1ccc(CCNc2oc(COc3ccc(F)cc3)nc2C#N)cc1	26	35	23	-15	43*	36*
Oc1ccc(-c2nc3ccc4ccccc4c3c3c2CCC3)cc1O	14	36	8	98*	41*	36*
CCC1(c2ccccc2)NC(=O)N(CC(=O)N2CC(=O)Nc3ccccc32)C1=O (stereo not drawn)	-5	-2	9	/	13	/
COc1ccc(S(=O)(=O)n2nc(OC(=O)c3ccccc3)cc2N)cc1	37	47	5	-17	49*	29
COc1ccc(-c2cc(C(F)F)n3ncc(C(=O)NCC4CCCO4)c3n2)cc1 (stereo not drawn)	23	21	20	-3	45*	34*
O=C(CSc1nnc2c(n1)[nH]c1ccccc12)Nc1nncs1	-10	3	18	-12	7	/
CCCCOc1cccc(/C=N/NC(=O)c2csc(C)c2C)c1	32	17	26	-15	48*	27
COc1ccc(NC2c3ncccc3C(=O)N2Cc2cccs2)cc1 (stereo not drawn)	12	7	-2	4	-1	/
COc1ccccc1NC(=S)N(Cc1ccc(C)cc1)Cc1cccnc1	38	29	9	14	47*	15
Cc1ccccc1NC(=S)N/N=C/C(C)c1ccccc1 (stereo not drawn)	23	25	14	-17	41*	27
COc1ccccc1NC(=S)N1CCN(c2ncccn2)CC1	-14	2	7	-7	95*	3
COc1ccc(OC)c(/C=C/C(=O)OCC(=O)NCc2cccs2)c1	21	22	23	/	41*	5
COc1cccc(N2CCN(c3ccc4nnc(CCC(=O)Nc5ccc(C)cn5)n4n3)CC2)c1	20	7	12	-22	-6	/
O=C(Nc1nccs1)c1ccc2nccnc2c1	24	40	16	-8	41*	39*
O=C1CC(c2ccccc2)=Nc2ccccc2N1Cc1ccccc1	31	19	-39	-1	40*	23
Cc1ccccc1C(C(=O)NC1CCCC1)N(C(=O)CNC(=O)c1ccco1)c1cccnc1 (stereo not drawn)	10	2	12	/	9	/
CC(C)(C)c1ccc(OCC(O)CN2CCOCC2)cc1 (stereo not drawn)	4	-4	18	-16	48*	8
CCOc1ccccc1-n1c(SC(C)C(=O)NCC2CCCO2)nc2ccccc2c1=O (stereo not drawn)	17	6	5	1	3	/
O=C(NC(=S)Nc1ccc2c(c1)OCCO2)c1cccc2ccccc12	39	40	16	4	44*	48*
CC(NC(=S)Nc1ccc(F)cc1)c1ccccc1 (stereo not drawn)	24	28	16	-4	13	/
N#Cc1cc(C#N)c(N2CCN(c3cccc(Cl)n3)CC2)nc1N	12	38	9	-5	41*	18
CC(=O)Nc1cccc(CP(=O)(c2ccccc2)c2ccccc2)c1	-18	12	17	-3	1	/
O=C(Nc1ccncc1)Nc1cccc(C(F)(F)F)c1	7	7	20	19	1	/
C=CCNC1=C(Cl)C(=O)N(Cc2ccccc2)C1=O	-34	-9	34	-4	-31	/
O=S(=O)(Nc1cccc2ncccc12)c1cccs1	31	40	-5	-101	43*	48*
CN(CC(=O)NCc1ccco1)CC(=O)Nc1ccc(F)c(F)c1F	2	-5	22	-8	-7	/
Cc1cc(N=NC(=O)c2ccccc2O)c2ccccc2c1O	2	2	21	7	10	/
N/C(Cc1ccc([N+](=O)[O-])cc1)=N\OC(=O)COc1ccccc1Cl	34	27	22	-8	23	/
Cc1cc(C)cc(NC(=O)C2(c3ccccc3)CC2(Cl)Cl)c1 (stereo not drawn)	37	38	18	-31	41*	40*
